Experiment [1] in a line: AP1 Signaling Pathway (AID 357; active = well fitted curve in either direction with a large enough effect, not every such curve was filed as active;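 note: ME-180 reporter cells stimulated with EGF at its EC50 level; % is set by controls: 0 for no effect and ±100 for the full control effect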). Particulars: ME-180 (cervical carcinoma) AP-1-bla reporter, EGF-induced, beta-lactamase ratio, 5 h; at 17.2 µM (top of the series) unless noted. The method in brief:
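First, ME-180 AP-1-bla cells were cultured overnight at 37 °C in low-serum Opti-MEM. Next, titrated compounds with EC50 EGF were incubated 5 hours. Finally, CCF4 was added for 2.5 hours and the 460/530 nm ratio recorded.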

The nature of experiment [2]: Cellular Toxicity (caspase-3) SK-N-SH (AID 661).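 Note: cells exposed to compound for 16 hours; 0% = DMSO basal and 100% = 10 µM staurosporine.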 In short, it runs like this: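 Caspase 3/7 activation was read by luminogenic substrate cleavage after 16 hour treatment of SK-N-SH cells. Signal was scaled between DMSO and 10 uM staurosporine, and concentration-response data were fitted with the Hill equation for AC50.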
The nature of experiment [3]: Cellular Toxicity (caspase-3) H-4-II-E (AID 663).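 Note: cells exposed to compound for 16 hr before readout.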 Conditions: H-4-II-E rat hepatoma, scaled: DMSO 0%, 100 µM tamoxifen 100%; at 92.2 µM (top of the series). In short, it runs like this:
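Caspase 3/7 activation measured by luminescent aminoluciferin substrate cleavage after 16 hr compound treatment of H-4-II-E cells in complete medium. Increase normalized between DMSO (basal) and 100 uM tamoxifen (100%); Hill-equation AC50 from concentration-response.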

Experiment [4] in a line: MultiTox-Fluor Cytotoxicity Assay - LYMP1-001 - Dead Cells (AID 946). Note: potency is the fitted concentration of half-maximal effect. In short, it runs like this:
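Cytotoxicity as increased dead-cell protease fluorescence (bis-AAF-R110, 485/520 nm), read 60 min after MultiTox-Fluor reagent. Human lymphoblastoid line exposed 16 h; Hill-fitted AC50, with DMSO as 0% and 15 uM tetraoctylammonium bromide as 100%.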

A short description of experiment [5]: MultiTox-Fluor Cytotoxicity Assay - LYMP1-002 - Dead Cells (AID 960). Note: potency is the fitted concentration of half-maximal effect; nearly all actives have a fitted effect of over 60% in size. The method in brief: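 Dead-cell fluorescence (Ex/Em 485/520) after 16 h compound exposure at 37 C of LYMP1-002 lymphoblastoid cells in complete medium; AC50 by Hill equation, with data scaled between DMSO and 15 uM tetraoctylammonium bromide.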
Experiment [6] can be described thus: Cell Viability - LYMP2-013 (AID 970). Note: potency is the fitted concentration of half-maximal effect; nearly all actives have a fitted effect of over 55% in size. In short, it runs like this: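 qHTS cytotoxicity: ATP-dependent luminescence (CellTiter-Glo, 30 min room temperature) read after 24 h compound exposure at 37 C of 2500 LYMP2-013 lymphoblastoid cells per well. Concentration-response fitted with Hill equation to give AC50.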
Experiment [7] is described as follows: Cell Viability - LYMP2-002 (AID 977). Note: potency is the fitted concentration of half-maximal effect. In short, it runs like this: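 Human lymphoblastoid cells (2500/well) in complete medium were preincubated 5 hr at 37 C, then exposed to compounds for 24 hr at 37 C. Intracellular ATP was read by CellTiter-Glo luminescence; AC50 came from Hill-equation concentration-response fits.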
Experiment [8] is described as follows: Cell Viability - LYMP2-006 (AID 978). Note: potency is the fitted concentration of half-maximal effect; nearly all actives have a fitted effect of over 60% in size. In short, it runs like this: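 Concentration-dependent loss of intracellular ATP in a human lymphoblastoid line after 24 hr treatment at 37 C was measured by CellTiter-Glo luminescence, with AC50 values obtained from standard Hill-equation modelling.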
Experiment [9] in a line: Cell Viability - LYMP2-010 (AID 981). Note: potency is the fitted concentration of half-maximal effect; nearly all actives have a fitted effect of over 55% in size. The method in brief:
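CellTiter-Glo ATP luminescence measured cytotoxicity after 24 h compound exposure at 37 C. LYMP2-010 cells were seeded at 2500/well, with tetraoctylammonium bromide as control; concentration-response curves gave AC50 values by the Hill equation.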

Experiment [10] in a line: Cell Viability - LYMP2-020 (AID 986). Note: potency is the fitted concentration of half-maximal effect; nearly all actives have a fitted effect of over 55% in size. In short, it runs like this:
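Cytotoxicity in qHTS format: luminescent ATP readout from CellTiter-Glo after 24 h compound exposure at 37 C in complete medium. LYMP2-020 lymphoblastoid cells were seeded at 2500/well; concentration-response data fitted to the Hill equation for AC50.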

A short description of experiment [11]: Cell Viability - LYMP2-022 (AID 987). Note: potency is the fitted concentration of half-maximal effect; nearly all actives have a fitted effect of over 55% in size. The method in brief:
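Cytotoxicity read as decreased cellular ATP (CellTiter-Glo luminescence, 30 min room temperature) after 24 hours compound exposure of 2500 lymphoblastoid LYMP2-022 cells/well at 37 C. Concentration-response data fitted with standard Hill equation for AC50.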

Experiment [12] can be described thus: Cell Viability - LYMP2-024 (AID 988). Note: potency is the fitted concentration of half-maximal effect; nearly all actives have a fitted effect of over 60% in size. The method in brief:
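Cytotoxicity was taken as a decrease in ATP (CellTiter-Glo luminescence) after 24 hr compound exposure at 37 C of LYMP2-024 lymphoblastoid cells, 2500 cells/well. Concentration-response data were fitted to the Hill equation to give AC50.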

Experiment [13] concerns the target Voltage-gated inwardly rectifying potassium channel KCNH2 (Homo sapiens) (UniProt Q12809). Description: qHTS Assay for Small Molecule Inhibitors of the Human hERG Channel Activity (AID 588834).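 For activity change, negative = inhibition: U2OS cells transduced with hERG by BacMam; top concentration of the series differs between compounds; % is set by controls: 0 for no effect and ±100 for the full control effect.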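 Note: lower thallium flux fluorescence means stronger hERG block; nearly all actives have a fitted effect of over 50% in size.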 Note: potency is the fitted concentration of half-maximal effect. In short, it runs like this:
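Cells were infected with hERG-BacMam virus for 4 hrs at room temperature, grown overnight, then seeded at 2000/well. After dye loading and roughly 10 min compound treatment, thallium influx was triggered and fluorescence recorded.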
(qHTS replaces the single test concentration by a dilution series.)

The target in experiment [14] is Peroxisome proliferator-activated receptor alpha (Homo sapiens) (UniProt Q07869). The experiment is described as follows: qHTS assay for small molecule agonists of the peroxisome proliferator-activated receptor alpha (PPARalpha) signaling pathway (AID 651778). Note: % of control where 0% means no effect. Conditions: PathHunter PPARalpha complementation, chemiluminescence, 6 h; max response: hits give high values. In short, it runs like this:
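Chemiluminescence from complemented enzyme reported PPARalpha activation in cells after 6 hr of compound treatment at 37 C. The detection reagent was incubated for 60 min at room temperature, and compounds were scored as agonists.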

Experiment [15] concerns the target Nuclear receptor ROR-gamma (Homo sapiens) (UniProt P51449). Description: qHTS assay for small molecule antagonists of the retinoid-related orphan receptor gamma (ROR-gamma) signaling pathway (AID 651802). Note: potency is the fitted concentration of half-maximal effect; nearly all actives have a fitted effect of over 60% in size. The method in brief: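 Luminescence (One-Glo, 30 min RT) measured 16 h after compound addition and doxycycline induction at 37C. Reporter: RORE-luciferase under TET-inducible ROR-gamma in CHO cells.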

Experiment [16] in a line: qHTS assay for small molecule antagonists of the retinoid-related orphan receptor gamma (ROR-gamma) signaling pathway - cell viability counter screen (AID 720652; active = well fitted curve in the direction sought with a large enough effect in the repeat runs; an effect the other way counts as inactive or inconclusive;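 note: potency is the fitted concentration of half-maximal effect; compound exposure lasted 16 hr before ATP read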). In short, it runs like this: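 Cytotoxicity counter screen: intracellular ATP (CellTiter-Glo luminescence) measured in the doxycycline-induced CHO RORE-luciferase reporter line after 16 hr compound exposure at 37 C, 5% CO2.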

Experiment [17] can be described thus: qHTS assay for cell viability of the p53RE-bla HCT-116 cell line (AID 743292). Note: nearly all actives have a fitted effect of over 55% in size. Note: potency is the fitted concentration of half-maximal effect. In short, it runs like this:
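Intracellular ATP of p53RE-bla HCT-116 cells measured by luciferase luminescence following 16 h compound incubation at 37 C; DMSO-only wells served as vehicle controls.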

The nature of experiment [18]: MultiTox-Fluor Cytotoxicity Assay - LYMP1-001 - Live Cells (AID 947). Note: potency is the fitted concentration of half-maximal effect.
The nature of experiment [19]: Cell Viability - HepG2 (AID 433; calls by dose curve;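 note: potency is the fitted concentration of half-maximal effect; potency for ATP loss meaning cytotoxicity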). Conditions: qHTS. In short, it runs like this:
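Cytotoxicity is scored as loss of intracellular ATP in HepG2 cells exposed to compounds for 40 h. Concentration-response curves, normalized to DMSO and 100 uM tamoxifen, give AC50 values.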

Experiment [20] can be described thus: qHTS assay for cell viability of HEK293 cells (AID 743288). Note: potency is the fitted concentration of half-maximal effect; nearly all actives have a fitted effect of over 50% in size. Conditions: ATP luminescence (CellTiter-Glo), 18 h; max response: hits give low values. The method in brief:
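Quantitative high-throughput screen: compounds were pinned onto parental HEK293 cells (2,000 per well) after a minimum 5 h settling at 37 C, incubated 18 h at 37 C, and intracellular ATP measured by luciferase luminescence.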

SMILES strings stand for the structures. Values joined by “and” are separate entries in the source; they are usually repeats but may differ in a detail not shown here. Identical values can stand only once. A number with no mark means an inactive call. Inconclusive results are not listed. Active and inactive are the calls of the source. Unless noted, calls come from the whole dose curve; as a rule, active = well fitted curve in the direction sought with a large enough effect; inconclusive = small, poorly fitted or top-dose-only effect, or another doubt; inactive = no such curve, though single readings can be large; an effect the other way counts as inactive or inconclusive.

Peroxisome proliferator-activated receptor alpha (Homo sapiens), sequence (Q07869 whole entry, looked up): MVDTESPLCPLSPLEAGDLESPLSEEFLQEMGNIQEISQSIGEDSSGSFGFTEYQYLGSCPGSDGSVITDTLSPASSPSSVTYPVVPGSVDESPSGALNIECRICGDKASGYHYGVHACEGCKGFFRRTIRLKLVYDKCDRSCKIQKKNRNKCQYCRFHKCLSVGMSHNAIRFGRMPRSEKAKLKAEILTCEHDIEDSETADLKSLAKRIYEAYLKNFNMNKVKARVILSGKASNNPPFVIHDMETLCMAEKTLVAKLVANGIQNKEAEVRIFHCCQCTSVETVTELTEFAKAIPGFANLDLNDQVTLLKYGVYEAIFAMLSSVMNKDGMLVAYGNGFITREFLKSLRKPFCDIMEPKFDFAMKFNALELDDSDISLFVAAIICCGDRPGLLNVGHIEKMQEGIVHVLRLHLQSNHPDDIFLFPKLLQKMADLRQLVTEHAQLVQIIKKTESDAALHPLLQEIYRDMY
Nuclear receptor ROR-gamma (Homo sapiens), sequence (P51449 whole entry, looked up): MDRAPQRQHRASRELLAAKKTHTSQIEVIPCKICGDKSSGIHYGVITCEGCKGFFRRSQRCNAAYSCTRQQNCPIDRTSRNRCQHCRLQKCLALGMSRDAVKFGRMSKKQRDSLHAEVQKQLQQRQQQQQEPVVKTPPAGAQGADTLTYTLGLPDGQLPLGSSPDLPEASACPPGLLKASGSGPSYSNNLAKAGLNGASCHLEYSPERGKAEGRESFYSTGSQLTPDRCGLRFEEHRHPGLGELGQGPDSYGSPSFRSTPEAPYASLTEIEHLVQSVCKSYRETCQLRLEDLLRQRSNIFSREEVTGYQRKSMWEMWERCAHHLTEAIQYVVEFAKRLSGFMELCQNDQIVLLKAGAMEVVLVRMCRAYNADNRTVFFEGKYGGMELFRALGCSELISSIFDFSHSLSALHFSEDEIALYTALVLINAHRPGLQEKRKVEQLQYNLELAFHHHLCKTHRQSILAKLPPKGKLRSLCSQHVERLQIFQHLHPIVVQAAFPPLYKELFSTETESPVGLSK
Voltage-gated inwardly rectifying potassium channel KCNH2 (Homo sapiens), sequence (Q12809 whole entry, looked up): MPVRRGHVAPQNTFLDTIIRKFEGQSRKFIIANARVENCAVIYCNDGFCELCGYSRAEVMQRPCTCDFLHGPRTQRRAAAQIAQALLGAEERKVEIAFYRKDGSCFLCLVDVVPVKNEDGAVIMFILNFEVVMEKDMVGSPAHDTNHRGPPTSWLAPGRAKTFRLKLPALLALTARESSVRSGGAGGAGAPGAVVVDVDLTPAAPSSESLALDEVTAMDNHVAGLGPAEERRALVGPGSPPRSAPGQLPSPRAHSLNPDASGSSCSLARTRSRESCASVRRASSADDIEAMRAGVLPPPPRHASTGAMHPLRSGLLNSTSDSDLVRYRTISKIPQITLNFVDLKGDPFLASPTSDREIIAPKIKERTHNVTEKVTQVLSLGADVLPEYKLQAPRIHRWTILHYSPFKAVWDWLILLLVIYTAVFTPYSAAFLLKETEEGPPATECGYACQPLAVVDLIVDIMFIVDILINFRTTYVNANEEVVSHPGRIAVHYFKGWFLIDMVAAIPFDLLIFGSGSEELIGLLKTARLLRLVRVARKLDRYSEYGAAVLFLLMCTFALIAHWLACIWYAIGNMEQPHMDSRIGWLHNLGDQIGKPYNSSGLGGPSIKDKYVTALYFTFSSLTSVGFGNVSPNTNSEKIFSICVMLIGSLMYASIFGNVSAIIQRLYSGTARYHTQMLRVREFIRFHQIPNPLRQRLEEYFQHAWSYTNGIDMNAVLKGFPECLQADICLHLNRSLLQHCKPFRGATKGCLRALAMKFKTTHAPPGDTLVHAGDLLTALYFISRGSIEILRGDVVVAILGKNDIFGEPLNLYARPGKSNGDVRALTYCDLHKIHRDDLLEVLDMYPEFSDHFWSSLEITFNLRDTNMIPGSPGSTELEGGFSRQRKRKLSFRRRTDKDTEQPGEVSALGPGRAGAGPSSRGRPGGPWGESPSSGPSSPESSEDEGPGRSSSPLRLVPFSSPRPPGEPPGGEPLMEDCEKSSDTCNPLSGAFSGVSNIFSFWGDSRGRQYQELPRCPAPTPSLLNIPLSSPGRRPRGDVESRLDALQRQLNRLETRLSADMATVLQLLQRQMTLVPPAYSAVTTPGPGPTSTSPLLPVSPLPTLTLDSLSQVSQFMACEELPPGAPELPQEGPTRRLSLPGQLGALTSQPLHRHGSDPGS

On to `COc1ccc2[nH]c3c(c2c1)CCN=C3C`, for which the activity change, negative = inhibition in experiment [1] was -4.7%.

In the case of `COC[C@@H]1OC(=O)c2coc3c2[C@]1(C)C1=C(C3=O)[C@H]2CCC(=O)[C@]2(C)C[C@@H]1OC(C)=O`, the activity change, negative = inhibition in [1] is -78.2% [at 38 µM] (active).

`CN1CC=C2C(C#N)=C(N)C(C#N)(C#N)C(c3ccncc3)C2C1` (stereo not given): the activity change, negative = inhibition in experiment [1] is 21.4%.

Turning to `CCOc1ccccc1-n1c(O)c(C=Nc2c(C)n(C)n(-c3ccccc3)c2=O)c(=O)[nH]c1=O`, the activity change, negative = inhibition in experiment [1] was -0.373%.

In the case of `CCOC(=O)c1cc(C)n(CCc2cnc[nH]2)c1C`, the activity change, negative = inhibition in experiment [1] is 3.65%.

As to `Nc1c(C(=O)NCc2ccco2)c2nc3ccccc3nc2n1CCN1CCCCC1`, the activity change, negative = inhibition in [1] is 29.1%.

With `Cc1c(N=Cc2c(O)n(Cc3ccco3)c(=O)[nH]c2=O)c(=O)n(-c2ccccc2)n1C`, the activity change, negative = inhibition in [1] was -3.26%.

As for `CN1[C@@H]2CC[C@H]1CC(O[C@@H](c1ccccc1)c1ccccc1N)C2` (stereo not given in full), the activity change, negative = inhibition in [1] was 12.1% [at 38 µM].

Turning to `C=CCN1C[C@@H](C)N([C@H](c2ccc(C(=O)N(CC)CC)cc2)c2cccc(OC)c2)C[C@H]1C`, the activity change, negative = inhibition in experiment [1] is -9.21% [at 38 µM].

With `CC(C)[C@H]1C(=O)N2CCC[C@H]2[C@]2(O)O[C@](NC(=O)[C@@H]3C=C4c5cccc6[nH]cc(c56)C[C@H]4N(C)C3)(C(C)C)C(=O)N12`, the activity change, negative = inhibition in experiment [1] was -19%.

With `CCC(=NCCOc1ccc(Cl)cc1)c1c(O)n(C)c(=O)n(C)c1=O`, in experiment [1], the activity change, negative = inhibition is -1.65%.

As to `O=C1C2CCN(CC2)[C@@H]1Cc1ccc2ccccc2c1O`, the activity change, negative = inhibition in [1] was 6.63%.

In the case of `C[N+]1(C)[C@@H]2CC(OC(=O)[C@@H](CO)c3ccccc3)C[C@@H]1[C@H]1O[C@H]12` (stereo not given in full), the activity change, negative = inhibition in experiment [1] was 0.541% [at 7.69 µM].

Turning to `CCCCOCCCn1c(N)c(C(=O)OCCOC)c2nc3ccccc3nc21`, in experiment [1], the activity change, negative = inhibition was -2.11%.

As for `NC(N)=Nc1ccc2[nH]c3c(c2c1)C[C@]1(O)[C@@H]2Cc4ccc(O)c5c4[C@]1(CCN2CC1CC1)[C@H]3O5`, the activity change, negative = inhibition in [1] is -18.3% [at 38 µM].

As for `C=C(C)[C@H]1Cc2c(ccc3c2O[C@H]2COc4cc(OC)c(OC)cc4[C@@H]2C3=O)O1`, in experiment [1], the activity change, negative = inhibition was 7.51% [at 38 µM].

With `CCOC(=O)[C@@]1(C#N)[C@@H]2C=CC(C(N)=O)=CN2[C@@H](C(N)=O)[C@@H]1c1cccc(Cl)c1`, in [1], the activity change, negative = inhibition is -3.06%.

With `O=C(CCl)c1ccccc1`, in [2], the result was inactive. Further, in experiment [3], the caspase-3 activation is -5.13%. In addition, the Potency is 50.1 µM (active) in experiment [4]; 25.1 µM (active) in experiment [5]; 15.8 µM (active) in [6]; 12.6 µM (active) in experiment [7]; 12.6 µM (active) in experiment [8]; 7.94 µM (active) in [9]. The Potency is 7.94 µM (active) in [10]; 6.31 µM (active) in experiment [11]; 7.94 µM (active) in experiment [12]; 16.8 µM (active) in experiment [15]; 29.8 µM (active) in [16]. Further, the Potency entry in experiment [13] and in experiment [17] was “inactive” each time. The max response in experiment [14] is -2.05% and -1.03%.

`CCCCCCCCn1sccc1=O`: the molecule was called inactive in experiment [2]. The caspase-3 activation in [3] was -3.17%. Further, the Potency in experiment [4] is 12.6 µM (active); in experiment [18], 31.6 µM (active); in [5], 5.01 µM (active); in experiment [6], 15.8 µM (active); in experiment [7], 6.31 µM (active); in experiment [8] it was 7.94 µM (active). Besides, the Potency was 2.51 µM (active) in [9]; 3.98 µM (active) in experiment [10]; 2.51 µM (active) in experiment [11]; 2.51 µM (active) in [12]; 11.9 µM (active) in [15]. Besides, the max response in experiment [14] was -5.93% and -2.13%. Moreover, the Potency result in experiment [17] is “inactive”.

`N#CSCSC#N`: the Potency is 50.3 µM (active) in experiment [19]; 25.1 µM (active) in [4]; 39.8 µM (active) in experiment [18]; 10 µM (active) in experiment [5]; 6.31 µM (active) in experiment [6]; 10 µM (active) in experiment [7]. In addition, the Potency was 12.6 µM (active) in experiment [8]; 3.98 µM (active) in experiment [9]; 5.01 µM (active) in experiment [10]; 5.01 µM (active) in experiment [11]; 3.98 µM (active) in experiment [12]; 31.6 µM (active) in experiment [13]. The figures for the Potency in [16], in [20] and in experiment [17] were 9.44 µM (active), 28.2 µM (active) and 50.1 µM (active), respectively. The caspase-3 activation in [3] was -3.87%. Also, the max response in experiment [14] is -10% and -5.06%.

(Values after PubChem BioAssay (NCATS).)
